Measured values taken from PubChem BioAssay (NCI).
This is part of a sample that, as a whole, favours compounds with a hit. Of some 83,000 tested, about 20% had one in any assay.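 Single-concentration screen, 48 h exposure, 96-well plates. Endpoint: percent growth. Below 10 = active.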 Unmarked numbers belong to inactive results. Active and inactive are the calls of the source.

Each compound was assayed on NCI-H460 lung (assay: NCI-60 one-dose screen, 48 h (100 = growth as untreated, 0 = no growth, -100 = all killed)). Settings: 10 µM unless noted.

Row | Compound | growth
1 | CCOc1cc(/C=N\NC(=O)N/N=C/c2ccc(O)c(OCC)c2)ccc1O | 11.8%
2 | Cc1ccc(C2=C/C(=C/c3ccc(Br)cc3)C(=O)N2CCc2ccc(S(N)(=O)=O)cc2)cc1 | 100%
3 | Clc1ccc(N2CCN(CCCN3CCN(c4cccc(Cl)c4)CC3)CC2)cc1 | 49.5%
4 | CC(C)OC(=O)Nc1cc(F)ccc1F | 106%
5 | C[C@H]1[C@H](C)CC[C@]2(C(=O)N3CCN(C)CC3)CC[C@]3(C)C(=CC[C@@H]4[C@@]5(C)C/C(=C/c6ccco6)C(=O)C(C)(C)[C@@H]5CC[C@]43C)[C@H]12 | 6.22% [100 µM] (active)
6 | CC(C)C1=NOC(=O)C1=Cc1cn(-c2ccccc2)nc1-c1ccc(Br)cc1 | 83.5%
7 | C=C(CN=[N+]=[N-])[C@@H]1CC[C@]2(C)[C@H](CC[C@@H]3[C@H]4[C@H]5OC(=O)[C@@]4(CCC5(C)C)CC[C@]32C)[C@@]1(C)CCC#N | 73.5% [100 µM]
8 | Nn1c(Nc2ccc(S(=O)(=O)Nc3ncccn3)cc2)nnc(/C=C/c2c(O)ccc3ccccc23)c1=O | 88.4%
9 | Nc1cc(NN=C(c2ccc(O)cc2)c2ccc(O)cc2)c([N+](=O)[O-])cc1[N+](=O)[O-] | -60.1% (active)
10 | CSc1nc2c(c(=O)n1C)C1(C(=O)N(Cc3ccccc3)c3ccccc31)c1c(nc(SC)n(C)c1=O)N2 | 87.2%
11 | NNC(=O)c1ccc(C(=O)NN)cc1 | 104%
12 | COc1cc(Cl)cc(-c2nn(C(=O)NS(=O)(=O)c3ccccc3)cc2-c2ccncc2)c1 | 107%
13 | CCN(CC)CC(C)Nc1ccc(C)c2sc3ccccc3c(=O)c12 (stereo not given) | 19.5%
14 | COc1ccc2c3ccnc(C(F)(F)F)c3n(CCCCN)c2c1 | 47.1%
15 | COc1ccc(C2CC(c3cc(OC)c(OC)c(OC)c3)=NN2C(C)=O)cc1OCC(=O)Nc1nc2ccc(C(F)(F)F)cc2s1 (stereo not given) | 67.6%
16 | COC(=O)C(=Cc1ccccc1[N+](=O)[O-])C(=O)OC | 41.2%
17 | C=CCCCCOc1ccccc1-c1cnc(OCCCCC=C)n1C | 55.6%
18 | O=C(O)c1cccc(CN2CCN(c3cc4c(cc3F)c(=O)c(C(=O)O)cn4C3CC3)CC2)c1O | 106%

Row | Compound | growth
19 | Cc1cc(C)c(O)c(CNCCCCCCNCc2cc(C)cc(C)c2O)c1 | -62.6% (active)
20 | Cc1cnc(N)nc1OCC(C)(C)CNC(=O)c1cccc(-c2ccc(S(=O)(=O)Nc3ccc4c(c3)N(C(=O)C3CC3)CCC4)cc2)c1 | 53.9%
21 | CCOc1cc(NC(=O)c2ccccc2)c(OCC)cc1N | 114%
22 | CCN(CC)c1ccc(/C=C/c2ccc3cc(C)ccc3[n+]2CC)cc1 | -48.4% (active)
23 | O=C1COCCN1c1ccc(NCc2cn(Cc3ccccc3)c3ccccc23)cc1 | 31.9%
24 | c1nc(N2CCOCC2)c2[nH]ccc2n1 | 104%
25 | O=C(Nc1cccc2cccnc12)c1cc(C(=O)c2ccc(Cl)cc2)n2ccc(-c3ccncc3)cc12 | 98%
26 | COc1cc2c(c(OC)c1)C1c3cc(OC)ccc3NC(=O)N1CC2 (stereo not given) | 79.2%
27 | CC[C@]1(O)CC2CN(CCc3c([nH]c4ccccc34)[C@@](C(=O)OC)(c3cc4c(cc3OC)N(C=O)[C@H]3[C@@](O)(C(=O)OC)[C@H](OC(C)=O)[C@]5(CC)C=CCN6CC[C@]43[C@@H]65)C2)C1 (stereo not given in full) | 3.19% (active)
28 | CC(C)C1=NOC(=O)C1=Cc1cn(-c2ccco2)nc1-c1ccccc1 | 93.8%
29 | COC(=O)[C@H](CC(C)C)NC(=O)NC(=O)NC(=O)CI | 85.9%
30 | O=C1NC(=O)C(Cc2ccc(OCc3ccc(-c4cc(F)c(F)c(F)c4)cc3)cc2)S1 (stereo not given) | 92%
31 | NC(=O)CC1C=CCC1 (stereo not given) | 101%
32 | CC(C)C1=NOC(=O)C1=Cc1cn(-c2ccccc2)nc1-c1ccccc1 | 85.2%
33 | COc1ccc2c(c1)c(-c1noc(C(=O)c3cn(C)c4ncc(Br)cc34)n1)cn2C | 76.7%
34 | C#C[C@]1(O)CC[C@H]2[C@@H]3CC=C4c5nc(Nc6ccccn6)sc5CC[C@]4(C)[C@H]3CC[C@@]21C | 4.83% (active)
35 | O=C1CN(Cc2ccc(C(=O)NO)cc2)C(=O)[C@@H](Cc2ccccc2)N1 | 103%
